Experimental findings from PubChem BioAssay (NCI) are described below.

The panel holds about 79,000 compounds, 15% with a hit somewhere; the sample as a whole holds those more often. A number with no mark means an inactive call. Active and inactive are the calls of the source. Cut-off read from the data, not from the text of the source: active = growth inhibition above about 70%; inactive = the rest.

A short description of the first experiment: NCI Yeast Anticancer Drug Screen. Data for the bub3 strain (AID 167). As to conditions: S. cerevisiae bub3 mutant strain, at 50.0 µM, stronger effect = higher value. The method in brief: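 Readout: yeast growth inhibition, expressed relative to vehicle-only wells. The test organism is a mutant strain from a panel with lesions in DNA repair or checkpoint genes.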
Consider `COc1ccc(C(=O)[O][Sn]([c]2ccccc2)([c]2ccccc2)[c]2ccccc2)c(OC)c1OC`, for which the growth inhibition was 98.9% (active).
On the same count and under the same terms, under `CCC(CC)C1(C(=O)OCCN(CC)CC)CCCCC1` stands 73% (active).
Same read-out and setting: under `O=C1OC(=O)C2C1C1C(c3ccccc3)=C(c3ccccc3)C2(O)C2C(=O)OC(=O)C12` (stereo not given) stands 74% (active); under `C/C(=C/CC1CCC2C3=CCC4CC(O)CCC4(C)C3CCC12C)C(C)C(C)C` (stereo not given), 64.8%; under `CCC1(CC(=O)O)OCCc2c1[nH]c1c(C)c(Cl)ccc21` (stereo not given), 95.8% (active).
Take `CN(C)CCCSc1c2ccccc2nc2cccc([N+](=O)[O-])c12`: the growth inhibition is -43.5%.
The same measure, in the same setting: under `CC1OC(OP(=O)(OCc2ccccc2)OCc2ccccc2)C(OC(=O)c2ccccc2)C(OC(=O)c2ccccc2)C1I` (stereo not given) stands 88.9% (active); under `C#CC(CC(C)CC(C)(C)C)NC` (stereo not given), 92.3% (active).
Still for that read-out and setting: under `N#CCCN(CCC#N)Cc1cc(-c2ccccc2)ccc1O` stands 85.2% (active); under `Cc1ccc(NC(=O)CCCC(=O)C(C#N)c2ccccc2C)cc1C` (stereo not given), 5.75%; under `C[C@H]1CC[C@@H]2[C@@H](C)[C@H]3[C@H](C[C@H]4[C@@H]5CC=C6C[C@@H](O)CC[C@]6(C)[C@H]5CC[C@]34C)N2C1`, 93% (active).
Still for that read-out and setting: as for `Cc1nc(-c2ccc(N=Cc3ccc(N(CCOS(C)(=O)=O)CCOS(C)(=O)=O)cc3)cc2)cs1`, the figure is -2.55%; as for `COc1ccc2nc3cccc([N+](=O)[O-])c3c(NCCO)c2c1`, 86.9% (active); as for `Oc1ccc(C2CCCCC2)cc1`, 48.6%.
As for `CCCCCc1cc(Cl)cc(Cl)c1O`, the growth inhibition was 9.05%.
`C=C1C(=O)OC2/C=C(\C(=O)O)CC/C=C(\C)CC(OC(=O)/C=C(\C)CC)C12` (stereo not given): the growth inhibition was 84.2% (active).
The same measure, in the same setting: under `O/N=C(/Cc1nc2cc(Cl)c(Cl)cc2nc1C/C(=N/O)c1ccncc1)c1ccncc1` stands 74% (active); under `Cc1cc(NC(=S)SCc2ccc3c(c2)OCO3)ccc1Br`, 91.2% (active).
Take `CN1C(=O)OC(C)(c2ccccc2)C1=O` (stereo not given): the growth inhibition is -11.8%.
The same measure, in the same setting: under `O=C1c2ccccc2C(=O)c2c1cccc2[N+](=O)[O-]` stands 71.4% (active).
Same read-out and setting: as for `O=[N+]([O-])c1ccccc1Oc1ccc([N+](=O)[O-])c(C(F)(F)F)c1`, the figure is 95.3% (active); as for `Cc1ccc(O)c(N=Nc2ccc(Cl)cc2)c1`, 4.4%; as for `CC(C)Cc1cc2c(cc1O)CCC1C2CC[C@@]2(C)C1CC[C@@H]2O` (stereo not given in full), 87% (active).
Same read-out and setting: under `CCOC(=O)CC1(C)C(=O)CCCC1=O` stands -6.7%; under `OC(c1cc(-c2ccc(Cl)cc2Cl)nc2ccccc12)C1CCCCN1` (stereo not given), 98.8% (active); under `COc1ccc(N=Cc2cc(Br)cc(Br)c2O)cc1.COc1ccc(N=Cc2cc(Br)cc(Br)c2O)cc1.[Co]`, 62.6%.
As to `Cc1ccc[n+](CC(=O)C2CCC3C4CC=C5CC(O)CCC5(C)C4CCC23C)c1` (stereo not given), the growth inhibition was 96.8% (active).
With `CN(C)CC(C)(C)C(/C=C/c1ccccc1)=N\Nc1ccccc1`, the growth inhibition is 98.6% (active).
Regarding `COC1(OC)C2(Cl)C(Cl)=C(Cl)C1(Cl)C1C2C2CC1(C(=O)O)c1ccccc12` (stereo not given), the growth inhibition was 90.8% (active).
Same read-out and setting: as for `NC(N)=N/N=C(\c1ccc(F)cc1)c1ccc(C(F)(F)F)cc1`, the figure is 83.7% (active); as for `O=C1CC(c2ccccc2Cl)C(c2ccccc2Cl)C1` (stereo not given), 97.2% (active); as for `O=C(Cl)c1ccc(N=Nc2ccccc2)cc1`, 65.5%.
As for `O=[N+]([O-])c1ccccc1N=Nc1c(O)[nH]c2ccc(S(=O)(=O)O)cc12`, the growth inhibition is 97.8% (active).
Still for that read-out and setting: under `Cc1ccccc1N=NC(C(=O)c1ccccc1)C(=O)c1ccccc1` stands 92.8% (active).
Still for that read-out and setting: as for `CCCCC(CC)(COC(C)=O)COC(C)=O`, the figure is -2%; as for `NCCOB(c1ccccc1)c1ccccc1`, 99.3% (active).
For `O=C(Nc1ccccc1C(=O)O)c1ccccc1`, the growth inhibition is 36%.
For `O=[N+]([O-])c1ccc(Sc2c3ccccc3nc3ccccc23)nc1`, the growth inhibition is 96.5% (active).
Still for that read-out and setting: as for `Cc1oc2c(c1C(=O)c1ccccc1)C(=O)c1ccccc1C2=O`, the figure is 91.7% (active); as for `OC1(c2ccccc2)CCN(c2c3ccccc3nc3ccccc23)CC1`, 99.3% (active).

A short description of a further experiment: NCI Yeast Anticancer Drug Screen. Data for the mlh1 rad18 strain (AID 175). Particulars: S. cerevisiae mlh1 rad18 strain growth inhibition; at 5.0 µM (retest, dose inferred, filed as 0.5); stronger effect = higher value. The gist of the method: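 In this whole-cell yeast screen, a strain with altered DNA damage repair is challenged with compound, and its growth is measured against matched vehicle-treated controls.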
In the case of `COc1ccc(C(=O)[O][Sn]([c]2ccccc2)([c]2ccccc2)[c]2ccccc2)c(OC)c1OC`, the growth inhibition was 99% (active).
Regarding `CCC(CC)C1(C(=O)OCCN(CC)CC)CCCCC1`, the growth inhibition was 4%.
The same measure, in the same setting: as for `O=C1OC(=O)C2C1C1C(c3ccccc3)=C(c3ccccc3)C2(O)C2C(=O)OC(=O)C12` (stereo not given), the figure is 18%; as for `C/C(=C/CC1CCC2C3=CCC4CC(O)CCC4(C)C3CCC12C)C(C)C(C)C` (stereo not given), 13%.
Same read-out and setting: as for `CCC1(CC(=O)O)OCCc2c1[nH]c1c(C)c(Cl)ccc21` (stereo not given), the figure is -1%; as for `CN(C)CCCSc1c2ccccc2nc2cccc([N+](=O)[O-])c12`, 2%.
On the same count and under the same terms, under `CC1OC(OP(=O)(OCc2ccccc2)OCc2ccccc2)C(OC(=O)c2ccccc2)C(OC(=O)c2ccccc2)C1I` (stereo not given) stands 55%; under `C#CC(CC(C)CC(C)(C)C)NC` (stereo not given), 1%; under `N#CCCN(CCC#N)Cc1cc(-c2ccccc2)ccc1O`, -9%.
On to `Cc1ccc(NC(=O)CCCC(=O)C(C#N)c2ccccc2C)cc1C` (stereo not given), for which the growth inhibition was 1%.
Still for that read-out and setting: under `C[C@H]1CC[C@@H]2[C@@H](C)[C@H]3[C@H](C[C@H]4[C@@H]5CC=C6C[C@@H](O)CC[C@]6(C)[C@H]5CC[C@]34C)N2C1` stands 56%; under `Cc1nc(-c2ccc(N=Cc3ccc(N(CCOS(C)(=O)=O)CCOS(C)(=O)=O)cc3)cc2)cs1`, 12%; under `COc1ccc2nc3cccc([N+](=O)[O-])c3c(NCCO)c2c1`, 77% (active).
The same measure, in the same setting: under `Oc1ccc(C2CCCCC2)cc1` stands 0%.
On the same count and under the same terms, under `CCCCCc1cc(Cl)cc(Cl)c1O` stands -3%; under `C=C1C(=O)OC2/C=C(\C(=O)O)CC/C=C(\C)CC(OC(=O)/C=C(\C)CC)C12` (stereo not given), -4%.
Regarding `O/N=C(/Cc1nc2cc(Cl)c(Cl)cc2nc1C/C(=N/O)c1ccncc1)c1ccncc1`, the growth inhibition is 1%.
Still for that read-out and setting: as for `Cc1cc(NC(=S)SCc2ccc3c(c2)OCO3)ccc1Br`, the figure is 34%.
On the same count and under the same terms, under `CN1C(=O)OC(C)(c2ccccc2)C1=O` (stereo not given) stands 0%; under `O=C1c2ccccc2C(=O)c2c1cccc2[N+](=O)[O-]`, 85% (active); under `O=[N+]([O-])c1ccccc1Oc1ccc([N+](=O)[O-])c(C(F)(F)F)c1`, -1%.
Same read-out and setting: as for `Cc1ccc(O)c(N=Nc2ccc(Cl)cc2)c1`, the figure is -3%; as for `CC(C)Cc1cc2c(cc1O)CCC1C2CC[C@@]2(C)C1CC[C@@H]2O` (stereo not given in full), -11%.
For `CCOC(=O)CC1(C)C(=O)CCCC1=O`, the growth inhibition was -3%.
Same read-out and setting: as for `OC(c1cc(-c2ccc(Cl)cc2Cl)nc2ccccc12)C1CCCCN1` (stereo not given), the figure is -6%; as for `COc1ccc(N=Cc2cc(Br)cc(Br)c2O)cc1.COc1ccc(N=Cc2cc(Br)cc(Br)c2O)cc1.[Co]`, 97% (active).
The same measure, in the same setting: as for `Cc1ccc[n+](CC(=O)C2CCC3C4CC=C5CC(O)CCC5(C)C4CCC23C)c1` (stereo not given), the figure is -4%.
`CN(C)CC(C)(C)C(/C=C/c1ccccc1)=N\Nc1ccccc1`: the growth inhibition was 2%.
On the same count and under the same terms, as for `COC1(OC)C2(Cl)C(Cl)=C(Cl)C1(Cl)C1C2C2CC1(C(=O)O)c1ccccc12` (stereo not given), the figure is 41%; as for `NC(N)=N/N=C(\c1ccc(F)cc1)c1ccc(C(F)(F)F)cc1`, 0%.
Same read-out and setting: under `O=C1CC(c2ccccc2Cl)C(c2ccccc2Cl)C1` (stereo not given) stands -2%; under `O=C(Cl)c1ccc(N=Nc2ccccc2)cc1`, 3%.
Same read-out and setting: under `O=[N+]([O-])c1ccccc1N=Nc1c(O)[nH]c2ccc(S(=O)(=O)O)cc12` stands 90% (active); under `Cc1ccccc1N=NC(C(=O)c1ccccc1)C(=O)c1ccccc1`, -8%; under `CCCCC(CC)(COC(C)=O)COC(C)=O`, 1%.
Regarding `NCCOB(c1ccccc1)c1ccccc1`, the growth inhibition is 5%.
Same read-out and setting: under `O=C(Nc1ccccc1C(=O)O)c1ccccc1` stands -7%; under `O=[N+]([O-])c1ccc(Sc2c3ccccc3nc3ccccc23)nc1`, 66%.
For the compound `Cc1oc2c(c1C(=O)c1ccccc1)C(=O)c1ccccc1C2=O`, the growth inhibition is 25%.
On the same count and under the same terms, under `OC1(c2ccccc2)CCN(c2c3ccccc3nc3ccccc23)CC1` stands -2%.
